# Screening results: PubChem, National Center for Advancing Translational Sciences (NCATS)
# HCV inh: qHTS Assay for Inhibitors of Hepatitis C Virus (HCV); Potency, µM (series often up to 41.8 µM), for inactives: at the top dose activity change, negative = inhibition, actives largely listed as inhibitors; 340,000 tested, 3.4% active; Huh7.5.1 HCVcc-Cre infection, luciferase reporter, 44 h; further: potency means the concentration at half of the fitted maximal effect
#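 Cells (1,000/well) were plated 4 h before compound, then infected with HCVcc-Cre virus (~0.5 moi). After 44 h further culture, infection was read as luciferase luminescence following a 15 min substrate incubation at room temperature.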
# Giardia FBPA inh: qHTS Assay for Inhibitors of Fructose-1,6-bisphosphate Aldolase from Giardia Lamblia | A8B2U2 | purified Giardia FBPA | Potency, µM (doses to about 59.6 µM), for inactives: top-dose activity, negative = inhibition, usual class: inhibitors | 290,000 tested, 0.71% active | AID 2451, 2010; further: potency means the concentration at half of the fitted maximal effect; nearly all actives have a fitted effect of over 55% in size
# Target sequence (A8B2U2 whole entry, looked up): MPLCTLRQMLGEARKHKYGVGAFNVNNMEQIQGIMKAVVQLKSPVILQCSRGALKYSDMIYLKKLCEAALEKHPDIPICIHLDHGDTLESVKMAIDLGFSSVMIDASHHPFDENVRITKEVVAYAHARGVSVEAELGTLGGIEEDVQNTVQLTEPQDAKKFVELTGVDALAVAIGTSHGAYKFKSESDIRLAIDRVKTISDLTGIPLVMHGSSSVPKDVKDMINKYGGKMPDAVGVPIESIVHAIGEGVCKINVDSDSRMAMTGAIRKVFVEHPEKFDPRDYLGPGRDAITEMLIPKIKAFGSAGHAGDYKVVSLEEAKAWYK
#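 Giardia FBPA (40 nM reagent) was preincubated 10 min at RT with compound (up to 57.5 uM final), then substrate plus GAPDH/TPI/NAD/arsenate coupling system with diaphorase/resazurin was added; resorufin fluorescence (525/598 nm) was read after 20 min.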
# FMDV antiviral: High Throughput Screening for Foot and Mouth Disease Virus Antivirals; Potency, µM (doses to about 57.9 µM), inactives show at the highest dose activity change, negative = inhibition, usual class: inhibitors; 410,000 tested, 1.2% active; AID 1159524, 2015; FMDV antiviral cell-based qHTS; calls by dose curve; tested in HEK293T cells; further: read-out not given here; potency means the concentration at half of the fitted maximal effect; nearly all actives have a fitted effect of over 45% in size
# Vaccinia Venus: qHTS for Stage-Specific Inhibitors of Vaccinia Orthopoxvirus: Venus Reporter Primary qHTS. Vaccinia virus Venus reporter expression, fluorescence. Potency, µM (series often up to 36.5 µM), inactives show top-dose activity change, negative = inhibition, usual class: inhibitors. 330,000 tested, 0.46% active. AID 720580, 2013; calls by dose curve; tested in A549 cells; further: potency means the concentration at half of the fitted maximal effect; nearly all actives have a fitted effect of over 30% in size
# VACV mCherry inh: qHTS for Stage-Specific Inhibitors of Vaccinia Orthopoxvirus: mCherry Reporter Primary qHTS | Vaccinia virus mCherry reporter infection, fluorescence | Potency, µM (top dose mostly 36.5 µM), inactives show top-dose activity change, negative = inhibition, usual class: inhibitors | 310,000 tested, 0.63% active; calls by dose curve; tested in A549 cells; further: potency means the concentration at half of the fitted maximal effect; nearly all actives have a fitted effect of over 35% in size
# HCMV antiviral: qHTS Assay for inhibitors of the human cytomegalovirus (HCMV); activity change, negative = inhibition, % at 57.5 µM; HFF cells, HCMV-luciferase reporter, 72 h; active compounds read low; AID 1259415, 2018; 410,000 tested, 4.5% active; in the data active means activity change below about -60%; inconclusive means no clear call, values can overlap the other calls; inactive means above about -39%
#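 Two-dose cell screen: HFF monolayers treated with compounds and infected with luciferase-expressing HCMV at 1 PFU/cell, 72 h at 37C, then lysed for luciferase measurement.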
# Numbers without * were called inactive; i = inactive; u = inconclusive; x = not tested or not shown. In the library only some 7.5% were active in any assay of this set; here they are far more common. Unless noted, the call rests on the fitted dose curve; in most records, active means well fitted curve in the direction sought with a large enough effect; inconclusive means small, poorly fitted or top-dose-only effect, or another doubt; inactive means no such curve, though single readings can be large; an effect the other way counts as inactive or inconclusive. On the % scale 0 is the no-effect control and ±100 the full control effect.
SMILES,HCV inh,Giardia FBPA inh,FMDV antiviral,Vaccinia Venus,VACV mCherry inh,HCMV antiviral
C(=N\Nc1nc(N2CCOCC2)nc(N2CCOCC2)n1)/c1ccco1,x,-1%,x,x,x,x
CC(C)(C)NC(=O)CN(C(=O)Cn1nnc(-c2ccc(Cl)cc2)n1)C1CCN(Cc2ccccc2)CC1,u,0%,-13%,u,u,x
CN(C)C(CNC(=O)c1cc(-c2ccco2)nc2ccccc12)c1ccccc1 (stereo not given),-24%,x,37%,1%,-9%,18
N=c1n(Cc2ccccc2)c2ccccc2n1CC(O)COc1ccccc1 (stereo not given),14µM*,0%,u,x,x,u
COc1ccc(/C=N/NC(=O)c2cc(-c3ccccc3)nc3ccccc23)cc1O,-13%,-4%,-13%,1%,-21%,-15
COc1ccc(N2Cc3ccccc3C2=NC(=O)c2cncc(Br)c2)cc1,3%,-27%,45%,x,x,-81*
COc1cc(C(=S)N2CCOCC2)ccc1OS(=O)(=O)c1ccc(NC(C)=O)cc1,u,22%,13µM*,-1%,i,-73*
Cc1ccccc1OCC(O)Cn1c(=N)n(CCN2CCOCC2)c2ccccc21 (stereo not given),u,-1%,u,u,27%,u
CC(NC(=O)c1cc(COc2ccc3ncccc3c2)on1)c1ccc(F)cc1 (stereo not given),2.2µM*,-9%,1.8µM*,x,x,-85*
COc1ccc(/C=C\C(=O)Nc2ccccc2C(=O)O)cc1OC,x,-3%,20µM*,x,x,x
CCOCCn1ccc2c(OCC(=O)Nc3ccc(OC)c(OC)c3)cccc2c1=O,u,x,25µM*,-13%,-10%,u
COc1ccc2c(c1)CC/C(=C\c1ccc(OC)c(Cn3nc(C)cc3C)c1)C2=O,4µM*,-7%,u,x,x,-9
CN(C)CCCn1c2c3ccccc3ccc2c2oc(=O)c3ccccc3c21,u,x,-8%,u,22µM*,-92*
CC(C)(C)OC(=O)N1CCC(c2c(C(=O)NCCN3CCc4ccccc4C3)cnn2-c2ccc(F)cc2)CC1,x,x,-13%,-15%,-19%,14
CC(C)c1ccc(Nc2cc3c(cn2)cc(-c2ccccc2)n3C)cc1,x,x,x,x,x,-21
Cn1c(CN2CCCC2)nc2cc(NC(=O)c3ccc(Cl)cc3)ccc21,u,-22%,0%,-28%,-13%,-73*
CCCc1cc(=O)n2[nH]c(NCc3c(Cl)cccc3Cl)nc2n1,12%,4%,-6%,x,x,-23
Cn1nnc(NC(=S)NC(=O)c2cccc3ccccc23)n1,6%,x,-25%,-13%,-12%,16
COc1ccc(/C=C2\Sc3ccc(C(=O)NCCCN4CCCC4)cc3N(C)C2=O)cc1OC,6%,-24%,2%,x,x,u
Cc1ccc(OCC(=O)Nc2ccc(N3CCN(C(=O)c4ccco4)CC3)cc2)cc1C,-23%,3%,14µM*,u,-15%,u
COc1ccccc1C(=O)NCCSc1c(C)[nH]c2ccccc12,x,x,u,-24%,i,-39
CCOC(=O)Nc1ccc2c(c1)Cc1cc([N+](=O)[O-])ccc1-2,u,x,45%,-7%,-14%,-90*
COC(=O)[C@@]1(Cc2ccccc2)[C@H]2c3cc(C(=O)N4CCCC4)n(Cc4ccc(S(C)(=O)=O)cc4)c3C[C@H]2CN1C(=O)c1ccccc1,x,-7%,x,x,x,x
COC(=O)c1ccc(-c2noc(CN(C)CCC3CCCCO3)n2)cc1 (stereo not given),11%,18µM*,-15%,-1%,-14%,13
CN(C)c1ccc(N=Cc2ccco2)cc1,-15%,2.8µM*,-17%,-9%,i,x
SMILES,HCV inh,Giardia FBPA inh,FMDV antiviral,Vaccinia Venus,VACV mCherry inh,HCMV antiviral
Nc1nc(-c2ccc(Cl)cc2)nnc1-c1ccc(Br)cc1,8%,6%,12%,-2%,i,-5
Cc1cc(O)cc(O)c1C(=O)OC1(C)C(=O)C=C2C=C(/C=C/C(=O)O)OC=C2C1=O (stereo not given),x,-13%,x,x,x,x
CN1CCN(c2ccc(NC(=O)c3cccc(OCc4ccccc4)c3)cc2)CC1,25µM*,1%,7%,-23%,x,92
Cc1ccc2nc(SCC(=O)N3CCN(C(=O)c4ccco4)CC3)[nH]c2c1,21%,2%,-4%,-11%,-12%,11
CCCCOc1ccc(S(=O)(=O)NCc2csc(C)n2)cc1,u,-5%,x,-27%,u,-67*
CC(C)c1ccc(NC2CCCN(C(=O)c3ccoc3)C2)cc1 (stereo not given),u,-6%,-6%,x,x,0
CC(C)(C)NC(=O)c1cccc(NC(=O)c2ccc3c(c2)C(=O)N(C(C)(C)C)C3=O)c1,u,-11%,25µM*,-17%,i,20
Cn1c(=O)c2c(nc(NCc3ccccc3)n2Cc2ccc(F)cc2)n(C)c1=O,-4%,-7%,x,x,x,x
CCN(C(=O)c1cc(S(=O)(=O)N2CCCCC2)c[nH]1)c1ccc(OC)cc1,-19%,0%,-20%,-19%,-23%,-67*
NC(=O)c1ccsc1NC(=O)COC(=O)Cc1c[nH]c2ccccc12,u,x,20µM*,-22%,-11%,-1
CC(C)(C)OC(=O)N/N=C/c1c[nH]c2ccccc12,0%,3%,19%,-15%,-11%,125
COc1ccc(-c2[nH]ncc2CN2CCC(C(=O)c3ccc(F)cc3)CC2)cc1,-28%,0%,u,-8%,u,-1
COC(=O)[C@@H](Cc1c[nH]c2ccccc12)NC(=O)C1CCCN(S(=O)(=O)c2ccc(C)cc2)C1 (stereo not given in full),1%,1%,0%,x,x,-18
COc1ccc(Nc2cc3[nH]c(-c4ccccc4)cc3cn2)cc1,x,x,x,x,x,1
CCOC(=O)c1[nH]c(C)c(CCC(=O)Nc2cccc(C(F)(F)F)c2)c1C,x,x,-19%,-3%,-2%,-24
CCCCNC(=O)CSc1nnc(-c2cccc(S(=O)(=O)N3CCOCC3)c2)o1,4%,x,3%,x,x,11
Cc1c(O)ccc(/C(Cc2ccc3ccccc3n2)=N\O)c1O,11µM*,10%,15%,x,x,2
CCn1c2ccccc2c2cc(/C=N/O)ccc21,11µM*,-7%,-21%,x,x,-74*
CC1CCN(C(=S)NC(=O)c2ccco2)CC1,14%,x,-10%,0%,i,-68*
CCn1c(CN2CCCCC2)nc2cc(NC(=O)COc3ccc([N+](=O)[O-])cc3)ccc21,x,x,u,-23%,u,-23
